Results reported in PubChem BioAssay AID624138 (Broad Institute, 2012).
The campaign covered roughly 17,000 compounds. About 35 (0.2%) were called active.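 Rule for the calls: active = compounds whose four printed spots each show fluorescence over background unusually high for their array block, chance value under 7%; inactive = the rest.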 Many of the other results were omitted from the sample, so actives are more common in it than they were.

biological target: Signal transducer and activator of transcription 3 (Homo sapiens) (UniProt P40763); assay: STAT3 binders, primary screen, biochemical, small molecule microarray, single point, set 2 (AID 624138); details: His-STAT3 binding, anti-His fluorescence
Sequence (P40763 whole entry, looked up): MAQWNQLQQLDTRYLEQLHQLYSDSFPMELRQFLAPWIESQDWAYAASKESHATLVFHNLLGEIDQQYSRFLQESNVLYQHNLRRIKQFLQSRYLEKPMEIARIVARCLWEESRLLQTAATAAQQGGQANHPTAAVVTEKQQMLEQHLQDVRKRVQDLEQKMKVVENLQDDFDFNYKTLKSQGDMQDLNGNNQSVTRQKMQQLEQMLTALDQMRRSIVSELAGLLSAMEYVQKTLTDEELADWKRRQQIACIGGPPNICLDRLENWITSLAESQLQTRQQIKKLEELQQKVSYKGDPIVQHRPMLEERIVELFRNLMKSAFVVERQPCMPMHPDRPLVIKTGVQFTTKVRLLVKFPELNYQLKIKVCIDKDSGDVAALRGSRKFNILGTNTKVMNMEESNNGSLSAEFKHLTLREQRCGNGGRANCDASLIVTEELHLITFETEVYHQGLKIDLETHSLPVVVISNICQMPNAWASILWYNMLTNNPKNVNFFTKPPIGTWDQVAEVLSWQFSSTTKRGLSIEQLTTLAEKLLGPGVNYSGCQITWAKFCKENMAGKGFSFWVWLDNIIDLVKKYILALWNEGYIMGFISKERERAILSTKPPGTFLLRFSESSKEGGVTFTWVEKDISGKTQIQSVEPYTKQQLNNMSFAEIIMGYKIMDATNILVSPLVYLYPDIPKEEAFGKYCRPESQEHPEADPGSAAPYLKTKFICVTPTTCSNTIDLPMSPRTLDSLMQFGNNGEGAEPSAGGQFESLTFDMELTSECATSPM

Row | Compound | outcome
1 | C[C@@H]1CN([C@@H](C)CO)C(=O)Cc2cc(NS(C)(=O)=O)ccc2O[C@@H]1CN(C)Cc1ccc2c(c1)OCO2 | inactive
2 | C[C@H]1CN([C@@H](C)CO)C(=O)Cc2cc(NC(=O)Nc3ccc4c(c3)OCO4)ccc2O[C@H]1CN(C)CC1CC1 | inactive
3 | C[C@@H]1CCCCO[C@@H](CN(C)Cc2ccc(Cl)c(Cl)c2)[C@@H](C)CN([C@@H](C)CO)C(=O)c2cc(NS(C)(=O)=O)ccc2O1 | inactive
4 | O=C(NC1CC1)C1=C[C@H](c2coc3ccccc3c2=O)C[C@H](OCCCCO)O1 | inactive
5 | C[C@H](CO)N1C[C@H](C)[C@H](CN(C)S(=O)(=O)c2cn(C)cn2)Oc2ccc(N(C)C)cc2C1=O | inactive
6 | O=C(NCc1ccco1)c1nc2ncccn2n1 | inactive
7 | Cc1noc(C)c1NC(=O)Nc1ccc2c(c1)CC(=O)N([C@H](C)CO)C[C@@H](C)[C@H](CN(C)S(=O)(=O)c1cccs1)O2 | inactive
8 | COC(=O)C1=C[C@H](O[C@@H]2O[C@H](CO)[C@@H](O)[C@H](O)[C@H]2O)C[C@H]2[C@]3(C)C[C@@H](c4ccoc4)OC(=O)[C@H]3CC[C@@]12C | inactive
9 | O=C(CS(=O)(=O)c1ccccc1)Nc1ccc2c(c1)OCCO2 | inactive
10 | Cc1ccc(S(=O)(=O)N(C)C[C@H]2Oc3ccc(NC(=O)CCC(F)(F)F)cc3C(=O)N([C@@H](C)CO)C[C@H]2C)cc1 | inactive
11 | Cc1nnc(SCc2cc(=O)[nH]c(N3CCN(Cc4ccccc4)CC3)n2)s1 | inactive
12 | OCc1nc2ccccc2n1CCOc1cccc(Cl)c1 | inactive
13 | C[C@H]1CN([C@@H](C)CO)C(=O)Cc2cc(NC(=O)Nc3cccc4ccccc34)ccc2O[C@H]1CN(C)CC1CC1 | inactive
14 | CCOC(=O)c1sc(NC(=S)Nc2ccc3c(c2)OCCO3)c(C(=O)OCC)c1C | inactive
15 | COc1cc(O)cc(C)c1C(=O)OC1C(CO)OC(n2ccc(=O)[nH]c2=O)C1OC(C)=O (configuration not stated) | inactive
16 | COCCCNC(=O)C(=O)c1cn(C)c2ccccc12 | inactive
17 | C[C@@H]1CN([C@H](C)CO)C(=O)CCCn2cc(nn2)CO[C@@H]1CN(C)C(=O)Nc1ccc2c(c1)OCO2 | inactive
18 | C[C@@H]1CN([C@H](C)CO)C(=O)CCCn2cc(nn2)CO[C@H]1CN(C)S(=O)(=O)c1ccc(Oc2ccccc2)nc1 | inactive
19 | CC(C)NC(=O)Nc1ccc2c(c1)C(=O)N([C@H](C)CO)C[C@H](C)[C@H](CN(C)Cc1ccc(C(=O)O)cc1)OCCCC[C@@H](C)O2 | inactive
20 | CNC[C@@H]1Oc2c(NC(=O)Nc3ccccc3)cccc2C(=O)N([C@@H](C)CO)C[C@@H]1C | inactive
21 | CNC[C@@H]1Oc2ccc(NC(=O)CCC(F)(F)F)cc2C(=O)N([C@@H](C)CO)C[C@@H]1C | inactive
22 | C[C@H](CO)N1C[C@H](C)[C@H](CN(C)C(=O)CCC(F)(F)F)OCCCC[C@H](C)Oc2ccc(NS(C)(=O)=O)cc2C1=O | active
23 | Cc1noc(C)c1NC(=O)Nc1cccc2c1O[C@H](CN(C)C(=O)Nc1c(C)noc1C)[C@@H](C)CN([C@@H](C)CO)C2=O | inactive
24 | COc1ccc(CCN2C(=O)[C@@]3(Cc4ccccc42)c2ccccc2C(=O)N(Cc2ccccc2C(F)(F)F)[C@H]3c2ccc(CO)cc2)cc1 | inactive

Row | Compound | outcome
25 | C[C@@H]1CCCCO[C@H](CN(C)C(=O)Nc2ccccc2)[C@H](C)CN([C@H](C)CO)C(=O)c2cc(N(C)C)ccc2O1 | inactive
26 | C[C@H]1CCCCO[C@@H](CN(C)Cc2ccccc2)[C@@H](C)CN([C@@H](C)CO)C(=O)c2cc(NC(=O)CCCN(C)C)ccc2O1 | inactive
27 | Cc1ccc(NC(=O)CSc2ncn[nH]2)c(C)c1 | inactive
28 | C[C@@H]1CN([C@H](C)CO)C(=O)CCCn2nncc2CO[C@@H]1CN(C)C | inactive
29 | O=c1c(-c2ccc(O[C@@H]3O[C@H](CO)[C@@H](O)[C@H](O)[C@H]3O)cc2)coc2c([C@@H]3O[C@H](CO)[C@@H](O)[C@H](O)[C@H]3O)c(O)cc(O)c12 | inactive
30 | C[C@@H]1CN([C@H](C)CO)C(=O)c2cc(NC(=O)Nc3ccc4c(c3)OCO4)ccc2O[C@@H]1CN(C)Cc1ccc(C(F)(F)F)cc1 | inactive
31 | CC(C)(C)c1ccc(OCC(=O)Nc2cccc(NC(=O)c3ccccc3)c2)cc1 | inactive
32 | C[C@H]1CCCCO[C@H](CN(C)Cc2ccccc2)[C@@H](C)CN([C@@H](C)CO)C(=O)c2cc(NS(C)(=O)=O)ccc2O1 | inactive
33 | Oc1ccc(-c2c(-c3ccccc3)nn3c(C(F)(F)F)cc(C(F)(F)F)nc23)cc1 | inactive
34 | COc1ccc(OC)c(NC(=O)c2cnn(-c3ccccc3Cl)c2NC(=O)c2ccco2)c1 | inactive
35 | CNC[C@@H]1Oc2c(NC(=O)C3CCOCC3)cccc2C(=O)N([C@@H](C)CO)C[C@H]1C | inactive
36 | CC(=O)OC[C@H]1O[C@@H](Oc2c(-c3ccc(O)c(O)c3)oc3cc(O)cc(O)c3c2=O)[C@H](O)[C@@H](O)[C@@H]1O | inactive
37 | CC(C)NC(=O)Nc1ccc2c(c1)C(=O)N([C@H](C)CO)C[C@H](C)[C@@H](CN(C)C(=O)CCCN(C)C)OCCCC[C@@H](C)O2 | inactive
38 | COc1ccc(-c2oc3cc(OC)ccc3c2C(=O)c2ccc(C#N)cc2)cc1 | inactive
39 | C[C@@H]1CN([C@H](C)CO)C(=O)Cc2cc(NC(=O)CCCN(C)C)ccc2O[C@@H]1CN(C)S(=O)(=O)c1cccs1 | inactive
40 | CC(C)C(NS(=O)(=O)c1ccc(-c2ccc(Br)cc2)cc1)C(=O)O (configuration not stated) | inactive
41 | C[C@@H]1CCCCO[C@@H](CN(C)Cc2ccncc2)[C@H](C)CN([C@@H](C)CO)C(=O)c2cc(N(C)C)ccc2O1 | inactive
42 | COc1ccc(CN(C)C[C@H]2Oc3c(NC(=O)c4ccncc4)cccc3C(=O)N([C@H](C)CO)C[C@@H]2C)cc1 | inactive
43 | OC(CCCN1CCN(c2ncc(F)cn2)CC1)c1ccc(F)cc1 (configuration not stated) | inactive
44 | CC(=O)c1c(C)n(CC(=O)O)c2ccccc12 | inactive
45 | Cc1ccc(N(C(=O)COc2ccccc2[N+](=O)[O-])C2C=CS(=O)(=O)C2)cc1 (configuration not stated) | inactive
46 | C[C@@H]1CCCCO[C@H](CN(C)C(=O)Nc2cccc3ccccc23)[C@@H](C)CN([C@H](C)CO)C(=O)c2cc(NS(=O)(=O)c3cccs3)ccc2O1 | inactive
47 | O=C(CCc1nc(-c2ccccc2Cl)no1)Nc1ccc(Cl)c(Cl)c1 | inactive
48 | C[C@H]1CN([C@@H](C)CO)C(=O)c2cc(N(C)C)ccc2O[C@@H]1CN(C)Cc1ccccc1 | inactive

Row | Compound | outcome
49 | COc1ccc(NC(=O)Nc2ccc3c(c2)C(=O)N([C@@H](C)CO)C[C@@H](C)[C@H](CN(C)S(=O)(=O)c2cccs2)O3)cc1 | inactive
50 | CC(C)(C)[C@H]1C=C(C(=O)NCc2ccccc2)O[C@@H](OCc2ccc(CO)cc2)C1 | inactive
51 | CCN(CCCCOC(=O)c1ccc(OC)c(OC)c1)C(C)Cc1ccc(OC)cc1 (configuration not stated) | inactive
52 | N#Cc1cccc(CSc2nnc(CCCO)n2-c2ccccc2)c1 | inactive
53 | C[C@@H]1CC[C@]2(C(=O)O)CC[C@]3(C)C(=CCC4[C@@]5(C)CC[C@H](O)[C@](C)(C(=O)O)C5CC[C@]43C)C2[C@]1(C)O (some centres not stated) | inactive
54 | C=C1CCC(C)C(C)(CCC2=CC(OC)OC2=O)C/C=C\C=C\1C(=O)O (configuration not stated) | inactive
55 | COc1ccc(NC(=O)Nc2nn(Cc3ccc(Cl)cc3Cl)cc2Br)cc1OC | inactive
56 | C[C@H](CO)N1C[C@H](C)[C@@H](CN(C)Cc2ccncc2)Oc2ccc(NC(=O)Nc3ccccc3)cc2C1=O | inactive
57 | C[C@H](CO)N1C[C@H](C)[C@H](CN(C)C(=O)Nc2ccccc2)Oc2ccc(NC(=O)CCN3CCOCC3)cc2CC1=O | inactive
58 | O=C(O)CCC(=O)Nc1ccc(-c2nc3ccccc3o2)cc1 | inactive
59 | C[C@@H]1CN([C@@H](C)CO)C(=O)c2cc(NC(=O)Nc3ccc4c(c3)OCO4)ccc2O[C@@H]1CN(C)C(=O)Nc1ccc2c(c1)OCO2 | inactive
60 | Cc1noc(C)c1S(=O)(=O)Nc1ccc2c(c1)C(=O)N([C@@H](C)CO)C[C@@H](C)[C@@H](CN(C)C)O2 | inactive
61 | O=C(c1cc2ccccc2oc1=O)N(Cc1ccc(F)cc1)Cc1ccco1 | inactive
62 | COc1cccc(-c2cc(C(F)(F)F)n3nc(C(=O)NCc4ccccn4)cc3n2)c1 | inactive
63 | C[C@@H]1CCCCO[C@H](CN(C)Cc2ccccc2)[C@H](C)CN([C@@H](C)CO)C(=O)c2cc(NS(=O)(=O)c3ccccc3)ccc2O1 | inactive
64 | Cc1cc(OCC(=O)Nc2ccccc2C(N)=O)cc(C)c1Br | inactive
65 | COc1ccc(S(=O)(=O)N(C)C[C@H]2Oc3c(NC(=O)NC4CCCCC4)cccc3C(=O)N([C@@H](C)CO)C[C@@H]2C)cc1 | inactive
66 | C=C1CCCC(C)(C(=O)OC)C1CC/C(C)=C/CCC1=CC(=O)OC1 (configuration not stated) | inactive
67 | C[C@@H]1CN([C@H](C)CO)C(=O)c2cc(NC(=O)Nc3ccccc3)ccc2O[C@@H](C)CCCCO[C@@H]1CN(C)Cc1ccncc1 | inactive
68 | CC1(C)CC[C@]2(C(=O)O[C@@H]3O[C@H](CO)[C@@H](O)[C@H](O)[C@H]3O)CC[C@]3(C)C(=CCC4[C@@]5(C)CC[C@H](O[C@@H]6O[C@H](C(=O)O)[C@@H](O[C@@H]7OC[C@H](O)[C@H](O)[C@H]7O)[C@H](O)[C@H]6O)C(C)(C)C5CC[C@]43C)C2C1 (some centres not stated) | inactive
69 | C[C@@H]1CN([C@@H](C)CO)C(=O)c2cc(NC(=O)Nc3cccc4ccccc34)ccc2O[C@@H]1CN(C)C(=O)NC1CCCCC1 | inactive
70 | COC(=O)c1ccccc1NC(=O)CNS(=O)(=O)c1cc(Cl)ccc1Cl | inactive
71 | O=[N+]([O-])c1ccccc1/C=C/CN1CCC(O)CC1 | inactive
72 | Cc1ccc(-n2c(SCC(=O)c3ccccc3)nnc2-c2ccncc2)cc1C | inactive
